Measurements taken from PubChem BioAssay (NCATS).
Inconclusive results are not listed. Activity calls are given as the source filed them. Calls follow the shape of the dose curve; as a rule, active = well fitted inhibition curve with a large enough effect; inconclusive = small, poorly fitted or top-dose-only effect; inactive = flat fitted curve, though single readings scatter.

How the values were obtained:
PC49 = test: qHTS profiling for inhibitors of Plasmodium falciparum proliferation (AID 504749); also: potency is read from the fitted curve at half-maximal effect; details: P. falciparum in erythrocytes, SYBR Green DNA, 72 h; series mostly up to 28.7 µM
How it was run: (§1)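 SYBR Green fluorescence of parasite DNA, read after lysis and overnight dark incubation, measured growth over 72 h in erythrocyte culture at 0.3% parasitemia and 2.5% hematocrit. Data normalised to DMSO and 0.29 uM artemisinin, with plate-drift correction.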

SC27B = test: as above; details: P. falciparum in erythrocytes, SYBR Green DNA, 72 h; series mostly up to 28.7 µM
How it was run: as §1

W2 = test: as above; details: P. falciparum in erythrocytes, SYBR Green DNA, 72 h; series mostly up to 28.7 µM
How it was run: as §1

CRL-7250 = normal cell line; test: Cytotoxic Profiling of Annotated Libraries Using Quantitative High-Throughput Screening (AID 1296008); details: Five cell lines viability, CellTiter-Glo ATP luminescence, 48-72 h; active compounds read low; as to max response: % is scaled to controls: 0 for no effect and ±100 for the full control effect
How it was run: (§2)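 Cytotoxicity was measured as CellTiter-Glo ATP luminescence, read after 10 min at room temperature. Compound treatment of the cells lasted 48 or 72 hr at 37 degrees Celsius in a qHTS format.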

HEK293 = test: as above; details: Five cell lines viability, CellTiter-Glo ATP luminescence, 48-72 h; active compounds read low
How it was run: as §2

HaCat = test: as above; details: Five cell lines viability, CellTiter-Glo ATP luminescence, 48-72 h; active compounds read low
How it was run: as §2

KB-3-1 = test: as above; details: Five cell lines viability, CellTiter-Glo ATP luminescence, 48-72 h, active compounds read low
How it was run: as §2

TAB109 = test: qHTS profiling for inhibitors of Plasmodium falciparum proliferation (AID 504749); also: potency is read from the fitted curve at half-maximal effect; details: P. falciparum in erythrocytes, SYBR Green DNA, 72 h; series mostly up to 28.7 µM
How it was run: as §1

TAB113 = test: as above; details: P. falciparum in erythrocytes, SYBR Green DNA, 72 h; series mostly up to 28.7 µM
How it was run: as §1

TAB165 = test: as above; details: P. falciparum in erythrocytes, SYBR Green DNA, 72 h; series mostly up to 28.7 µM
How it was run: as §1
Also: nearly all actives have a fitted effect of over 60% in size.

Cc1cc(-n2nc3ccc(Cl)cc3n2)c(O)c(C(C)(C)C)c1
inactive: Potency (PC49) | Potency (SC27B) | Potency (W2) | max response (CRL-7250) -3.44% | max response (HEK293) 4.97% | outcome (HaCat) | max response (KB-3-1) 6.34%

Cc1c(NC(C)C)c(=O)n(-c2ccccc2)n1C
inactive: Potency (PC49) | Potency (SC27B) | Potency (TAB109) | Potency (TAB113) | Potency (TAB165) | Potency (W2) | outcome (CRL-7250) | max response (HEK293) -10.6% | outcome (HaCat) | max response (KB-3-1) 6.84%

Cn1c([N+](=O)[O-])cnc1COC(N)=O
inactive: Potency (PC49) | Potency (SC27B) | Potency (TAB109) | Potency (TAB113) | Potency (TAB165) | Potency (W2) | max response (CRL-7250) -9.26% | max response (HEK293) 2.06% | max response (HaCat) -19.4% | max response (KB-3-1) -4.93%

CCOc1ccc(C(=O)OCCN(CC)CC)cc1
inactive: Potency (PC49) | Potency (SC27B) | Potency (TAB109) | Potency (TAB113) | Potency (TAB165) | Potency (W2) | max response (CRL-7250) -0.597% | max response (HEK293) 1.58% | max response (HaCat) -25.1% | max response (KB-3-1) -3.59%

CCCCCC(C)N (stereo unspecified)
inactive: Potency (PC49) | Potency (SC27B) | Potency (TAB113) | Potency (TAB165) | max response (CRL-7250) -6.66% | max response (HEK293) -4.16% | max response (HaCat) -0.897% | max response (KB-3-1) -3.94%

O[C@@H]1CO[C@H]2[C@@H]1OC[C@@H]2O
inactive: Potency (PC49) | Potency (SC27B) | Potency (TAB109) | Potency (TAB113) | Potency (TAB165) | Potency (W2) | outcome (CRL-7250) | max response (HEK293) -0.534% | outcome (HaCat) | max response (KB-3-1) 6.79%

O=C(O)Cn1c(C(=O)Nc2nc(-c3ccccc3Cl)cs2)cc2ccccc21
inactive: Potency (PC49) | Potency (SC27B) | Potency (TAB109) | Potency (TAB113) | Potency (TAB165) | Potency (W2) | outcome (CRL-7250) | max response (HEK293) -5.16% | outcome (HaCat) | max response (KB-3-1) -7.98%

O=C(O)CNC(=O)c1ccccc1I
inactive: Potency (PC49) | Potency (SC27B) | Potency (TAB109) | Potency (TAB113) | Potency (TAB165) | Potency (W2) | max response (CRL-7250) 4.72% | max response (HEK293) -1.69% | max response (HaCat) -16.3% | max response (KB-3-1) 7.37%

CC(=O)Nc1cccc(O)c1
inactive: Potency (PC49) | Potency (SC27B) | Potency (TAB109) | Potency (TAB113) | Potency (TAB165) | Potency (W2) | max response (CRL-7250) -4.66% | max response (HEK293) 4.09% | outcome (HaCat) | max response (KB-3-1) 0.376%

CC(=O)NCc1c(I)c(NC(C)=O)c(I)c(C(=O)O)c1I
inactive: Potency (SC27B) | Potency (TAB109) | Potency (TAB113) | Potency (TAB165) | Potency (W2) | max response (CRL-7250) 3.86% | max response (HEK293) -1.82% | max response (HaCat) -5.93% | max response (KB-3-1) 5.09%
active: Potency (PC49) 0.005 µM

Nc1ccc(S(=O)(=O)c2ccc(N)cc2)cc1
inactive: Potency (PC49) | Potency (SC27B) | Potency (TAB109) | Potency (TAB113) | Potency (TAB165) | Potency (W2) | max response (CRL-7250) 2.75% | outcome (HEK293) | max response (HaCat) 2.48% | max response (KB-3-1) -3.79%

CCN(CC)S(=O)(=O)c1ccc(C(=O)O)cc1
inactive: Potency (PC49) | Potency (SC27B) | Potency (TAB109) | Potency (TAB113) | Potency (TAB165) | Potency (W2) | max response (CRL-7250) -2.94% | outcome (HEK293) | max response (HaCat) 1.67% | max response (KB-3-1) 7.96%

Cc1ccc(S(=O)(=O)NC(=O)NC2CCCCC2)cc1
inactive: Potency (PC49) | Potency (SC27B) | Potency (TAB109) | Potency (TAB113) | Potency (TAB165) | Potency (W2) | outcome (CRL-7250) | max response (HEK293) 2.4% | outcome (HaCat) | max response (KB-3-1) 3.8%

CC(C(=O)O)c1ccc2c(c1)Cc1cccnc1O2 (stereo unspecified)
inactive: Potency (PC49) | Potency (SC27B) | Potency (TAB109) | Potency (TAB113) | Potency (TAB165) | Potency (W2) | max response (CRL-7250) -6.8% | outcome (HEK293) | max response (HaCat) -5.6% | max response (KB-3-1) -7.45%

C[C@@H]1CCC[C@H](C)N1
inactive: Potency (PC49) | Potency (SC27B) | Potency (TAB109) | Potency (TAB165) | Potency (W2) | max response (CRL-7250) 0.393% | max response (HEK293) -9.02% | outcome (HaCat) | max response (KB-3-1) -5.17%

Cc1ccc(S(=O)(=O)NC(=O)NC2CCCCCCC2)cc1
inactive: Potency (PC49) | Potency (SC27B) | Potency (TAB109) | Potency (TAB113) | Potency (TAB165) | Potency (W2) | max response (CRL-7250) -5.06% | max response (HEK293) 4.09% | outcome (HaCat) | max response (KB-3-1) 0.148%

CCCCCCCCCCCCCCCCN
inactive: Potency (PC49) | Potency (SC27B) | Potency (TAB109) | Potency (TAB165) | Potency (W2) | max response (CRL-7250) -3.5% | outcome (HEK293) | max response (HaCat) -13.8% | max response (KB-3-1) 5.46%

Cn1c(=O)c2c(ncn2CCO)n(C)c1=O
inactive: Potency (PC49) | Potency (SC27B) | Potency (TAB109) | Potency (TAB113) | Potency (TAB165) | Potency (W2) | max response (CRL-7250) -4.29% | max response (HEK293) -4.8% | outcome (HaCat) | max response (KB-3-1) -5.28%

COc1ccc(O)cc1
inactive: Potency (PC49) | Potency (SC27B) | Potency (TAB109) | Potency (TAB113) | Potency (TAB165) | Potency (W2) | max response (CRL-7250) -3.8% | outcome (HEK293) | max response (HaCat) -9.9% | max response (KB-3-1) -0.988%

C[C@@H](N)C(=O)O
inactive: Potency (PC49) | Potency (SC27B) | Potency (TAB109) | Potency (TAB113) | Potency (TAB165) | Potency (W2) | max response (CRL-7250) 0.494% | outcome (HEK293) | max response (HaCat) -6.96% | max response (KB-3-1) -23.1%

NS(=O)(=O)c1cc2c(cc1C(F)(F)F)NCNS2(=O)=O
inactive: Potency (PC49) | Potency (SC27B) | Potency (TAB109) | Potency (TAB113) | Potency (TAB165) | Potency (W2) | max response (CRL-7250) -22.8% | max response (HEK293) -7.43% | max response (HaCat) 2.79% | max response (KB-3-1) -0.385%

CC[N+](C)(CC)CCOC(=O)C1c2ccccc2Oc2ccccc21
inactive: Potency (PC49) | Potency (SC27B) | Potency (TAB109) | Potency (TAB113) | Potency (W2) | outcome (CRL-7250) | max response (HEK293) -9.27% | outcome (HaCat) | max response (KB-3-1) 56.3%

O=C(Cn1ccnc1[N+](=O)[O-])NCc1ccccc1
inactive: Potency (PC49) | Potency (SC27B) | Potency (TAB109) | Potency (TAB113) | Potency (TAB165) | Potency (W2) | max response (CRL-7250) 0.299% | max response (HEK293) -3.43% | outcome (HaCat) | max response (KB-3-1) 0.421%

CC(C)(C)C(=O)OCOC(=O)[C@@H]1N2C(=O)[C@@H](NC(=O)[C@H](N)c3ccccc3)[C@H]2SC1(C)C
inactive: Potency (PC49) | Potency (SC27B) | Potency (TAB109) | Potency (TAB113) | Potency (TAB165) | Potency (W2) | max response (CRL-7250) -7.59% | max response (HEK293) -3.05% | max response (HaCat) -3.68% | max response (KB-3-1) -7.55%

Cc1c(I)c(=O)n(-c2ccccc2)n1C
inactive: Potency (PC49) | Potency (SC27B) | Potency (TAB109) | Potency (TAB113) | Potency (TAB165) | Potency (W2) | max response (CRL-7250) 1.27% | max response (HEK293) -2.1% | max response (HaCat) -20.9% | max response (KB-3-1) 2.22%

CCN1CC(CCN2CCOCC2)C(c2ccccc2)(c2ccccc2)C1=O (stereo unspecified)
active: Potency (W2) 9.53 µM
inactive: Potency (PC49) | Potency (SC27B) | Potency (TAB113) | Potency (TAB165) | max response (CRL-7250) 2.93% | max response (HEK293) -5.24% | outcome (HaCat) | max response (KB-3-1) -4.5%

CCN(CC)CCOC(=O)C(c1ccccc1)c1ccccc1
active: Potency (W2) 7.57 µM
inactive: Potency (PC49) | Potency (SC27B) | Potency (TAB109) | Potency (TAB113) | Potency (TAB165) | max response (CRL-7250) 4.76% | max response (HEK293) -4.53% | max response (HaCat) -2.12% | max response (KB-3-1) 0.686%

C=CCNC(N)=S
inactive: Potency (PC49) | Potency (SC27B) | Potency (TAB109) | Potency (TAB113) | Potency (TAB165) | Potency (W2) | max response (CRL-7250) -5.07% | max response (HEK293) -1.79% | outcome (HaCat) | max response (KB-3-1) -9.92%

O=C1c2ccccc2C(=O)C1c1ccc(Br)cc1
inactive: Potency (PC49) | Potency (SC27B) | max response (CRL-7250) -1.25% | max response (HEK293) -0.633% | outcome (HaCat) | max response (KB-3-1) -16.6%
active: Potency (TAB113) 8.91 µM | Potency (W2) 4.78 µM

Nc1ccncc1N
inactive: Potency (PC49) | Potency (SC27B) | Potency (TAB109) | Potency (TAB113) | Potency (TAB165) | Potency (W2) | max response (CRL-7250) -6.31% | max response (HEK293) -11.7% | outcome (HaCat) | max response (KB-3-1) 10.8%

CN1C[C@@H]2C[C@H]1CN2c1cc2c(cc1F)c(=O)c(C(=O)O)cn2C1CC1
active: Potency (W2) 0.953 µM
inactive: Potency (PC49) | Potency (TAB113) | max response (CRL-7250) 2.35% | max response (HEK293) -22.9% | outcome (HaCat) | max response (KB-3-1) -8.4%

O=C(O)c1ccc(OCCCOc2ccc(C(=O)O)cc2)cc1
inactive: Potency (PC49) | Potency (SC27B) | Potency (TAB109) | Potency (TAB113) | Potency (TAB165) | Potency (W2) | max response (CRL-7250) -0.605% | max response (HEK293) -0.863% | max response (HaCat) -3.27% | max response (KB-3-1) 3.43%
